Data from the antibiotic and cytotoxicity screens of Wong et al. (2023).
Screen size: about 39,000 compounds; about 3,300 (8.5%) were called active. The list comes from a sample in which actives are over-represented; it also holds similar structures and randomly drawn compounds.

Tested on: HepG2
Assay: cytotoxicity call (relative viability < 0.9)
Conditions: 10 µM

| SMILES | cytotoxicity call |
| --- | --- |
| O=C(C[C@@H]1C[C@@H]2c3cc(NC(=O)NC4CCCC4)ccc3O[C@@H]2[C@H](CO)O1)NCc1ccc2c(c1)OCO2 | inactive |
| C[C@@H]1CN([C@@H](C)CO)C(=O)c2cccc(NC(=O)c3nc4ccccc4s3)c2O[C@@H]1CN(C)S(=O)(=O)c1cn(C)cn1 | inactive |
| CCOC(=O)COc1ccc2c(=O)cc(-c3ccccc3)oc2c1 | active |
| C[C@@H]1CN([C@@H](C)CO)C(=O)c2cc(NC(=O)Nc3ccc4c(c3)OCO4)ccc2O[C@@H](C)CCCCO[C@H]1CN(C)Cc1ccncc1 | inactive |
| C[C@@H]1CCCCO[C@@H](CN(C)Cc2ccc(C(F)(F)F)cc2)[C@H](C)CN([C@@H](C)CO)C(=O)c2cc(NC(=O)Nc3ccccc3)ccc2O1 | inactive |
| O=C(Nc1ccc2c(c1)[C@@H]1C[C@H](CC(=O)N3CCc4ccccc4C3)O[C@H](CO)[C@@H]1O2)C1CCOCC1 | inactive |
| C[C@@H]1CN([C@@H](C)CO)C(=O)CCCn2cc(nn2)CO[C@@H]1CN(C)S(=O)(=O)c1ccc(C#N)cc1 | inactive |
| O=C1c2ccccc2[C@](Cc2ccccc2I)(C(=O)NCc2ccccc2)[C@H](c2ccc(CO)cc2)N1Cc1ccccc1C(F)(F)F | inactive |
| COc1ccc(CN(C)C[C@H]2OCCCC[C@H](C)Oc3ccc(NC(=O)Nc4cccc5ccccc45)cc3C(=O)N([C@@H](C)CO)C[C@H]2C)cc1 | inactive |
| Cc1noc(C)c1S(=O)(=O)N(C)C[C@H]1Oc2c(NS(=O)(=O)c3ccccc3)cccc2C(=O)N([C@@H](C)CO)C[C@H]1C | inactive |
| COc1ccc(CN(C)C[C@@H]2OCCCC[C@@H](C)Oc3ccc(NC(=O)Nc4cccc5ccccc45)cc3C(=O)N([C@H](C)CO)C[C@H]2C)cc1 | active |
| C[C@@H]1CN([C@@H](C)CO)C(=O)Cc2cc(NC(=O)CCCCCC(=O)Nc3ccccc3N)ccc2O[C@H]1CN(C)Cc1ccc(-c2ccccc2)cc1 | inactive |
| Nc1nc(Cl)nc2c1ncn2[C@@H]1O[C@H](CO)[C@@H](O)[C@H]1O | inactive |
| Cc1cccc(N2CCC(N)CC2)c1 | inactive |
| COc1ccc(NC(=O)Nc2ccc3c(c2)C(=O)N([C@H](C)CO)C[C@H](C)[C@@H](CN(C)CC2CC2)OCCCC[C@H](C)O3)cc1 | inactive |
| C[C@H](CO)N1C[C@H](C)[C@H](CN(C)S(C)(=O)=O)Oc2ccc(NC(=O)Cn3cnnn3)cc2CC1=O | inactive |
| COc1cc([C@@H]2c3cc4c(cc3[C@@H](O[C@@H]3O[C@@H]5CO[C@@H](C)O[C@H]5[C@H](O)[C@H]3O)[C@H]3COC(=O)[C@H]23)OCO4)cc(OC)c1O | active |
| CN1C(=O)c2cc(NC(=O)C3CCOCC3)ccc2OC[C@H]2O[C@H](CC(=O)NCCc3ccncc3)CC[C@@H]21 | inactive |
| COCC#Cc1ccc2c(c1)O[C@H](CN(C)C(=O)C1CCCCC1)[C@@H](C)CN([C@@H](C)CO)S2(=O)=O | inactive |
| Nc1nc(=O)c2ncn(CCC(CO)CO)c2[nH]1 | inactive |

| SMILES | cytotoxicity call |
| --- | --- |
| CNc1nc(SCC(N)=O)nc(N2CCOCC2)n1 | active |
| COc1ccc(NC(=O)N(C)C[C@@H]2Oc3ccc(NC(=O)Nc4ccc(C(F)(F)F)cc4)cc3C(=O)N([C@@H](C)CO)C[C@@H]2C)cc1 | inactive |
| C[C@@H]1CCCCO[C@@H](CN(C)Cc2ccc(Cl)c(Cl)c2)[C@H](C)CN([C@@H](C)CO)C(=O)c2cc(NC(=O)C3CCCCC3)ccc2O1 | inactive |
| C[C@@H]1CN([C@H](C)CO)C(=O)c2cc(NC(=O)Nc3ccc(F)cc3)ccc2O[C@H]1CN(C)CC1CCCCC1 | inactive |
| C[C@@H]1CN([C@H](C)CO)C(=O)Cc2cc(NC(=O)Cn3cnnn3)ccc2O[C@@H]1CN(C)S(=O)(=O)c1cn(C)cn1 | inactive |
| COc1cc2c(cc1-c1coc3c4c(c(OC)cc3c1=O)OC(C)(C)CC4)OCO2 | inactive |
| COc1ccc(S(=O)(=O)N(C)C[C@H]2OCCCC[C@@H](C)Oc3ccc(NC(=O)CCCCCC(=O)Nc4ccccc4N)cc3C(=O)N([C@H](C)CO)C[C@H]2C)cc1 | inactive |
| C[C@@H]1CCCCO[C@@H](CN(C)C(=O)c2ccncc2)[C@H](C)CN([C@@H](C)CO)C(=O)c2cc(NS(C)(=O)=O)ccc2O1 | inactive |
| COc1ccc(NC(=O)N(C)C[C@H]2OCCCC[C@@H](C)Oc3ccc(NC(=O)c4ccccc4)cc3C(=O)N([C@@H](C)CO)C[C@@H]2C)cc1 | inactive |
| Cc1c(N2CCCC2)cc2c(c1-n1cccc1)C(C)(C)CC2(C)C | inactive |
| C[C@H]1CCCCO[C@@H](CN(C)S(=O)(=O)c2ccc(F)cc2)[C@@H](C)CN([C@@H](C)CO)C(=O)c2cc(NC(=O)Nc3ccc(F)cc3)ccc2O1 | inactive |
| Cc1noc(C)c1NC(=O)N(C)C[C@@H]1Oc2ccc(NC(=O)c3ccncc3)cc2C(=O)N([C@@H](C)CO)C[C@H]1C | inactive |
| C[C@@H]1CCCCO[C@H](CN(C)C(=O)Nc2ccc(F)cc2)[C@H](C)CN([C@H](C)CO)C(=O)c2cc(NC(=O)Cc3ccccc3)ccc2O1 | inactive |
| C[C@@H]1CCCCO[C@@H](CN(C)CC2CCCCC2)[C@H](C)CN([C@H](C)CO)C(=O)c2cc(NS(=O)(=O)c3ccc(F)cc3)ccc2O1 | inactive |
| C[C@@H]1CN([C@H](C)CO)C(=O)CCCn2cc(nn2)CO[C@H]1CN(C)S(=O)(=O)c1ccc(Oc2ccccc2)cc1 | inactive |
| CON=C(C(=O)NC1C(=O)N2C(C(=O)[O-])=C(COC(N)=O)CSC12)c1ccco1.[Na+] (centres undefined) | inactive |
| COc1ccc(S(=O)(=O)Nc2ccc3c(c2)C(=O)N([C@H](C)CO)C[C@H](C)[C@@H](CN(C)C(=O)Nc2ccc4c(c2)OCO4)OCCCC[C@@H](C)O3)cc1 | inactive |
| C[C@@H]1CN([C@H](C)CO)C(=O)c2cc(NC(=O)Cc3ccccc3)ccc2O[C@@H]1CN(C)Cc1ccc(-c2ccccc2)cc1 | inactive |
| C[C@@H]1CN([C@H](C)CO)C(=O)c2cc(NS(=O)(=O)c3ccc(F)cc3)ccc2O[C@H]1CN(C)S(=O)(=O)c1cn(C)cn1 | active |
